This is an account of results in PubChem BioAssay (NCI).

The panel holds about 83,000 compounds, 20% with a hit somewhere; the sample as a whole holds those more often.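 48-hour exposure, single concentration, 96-well plates; percent growth endpoint where 0 means no net growth. Active: below 10.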 Values without a mark were called inactive. The source made the active and inactive calls.

Experiment in all cases: NCI-60 one-dose screen, 48 h (100 = growth as untreated, 0 = no growth, -100 = all killed)
What all share (conditions): 10 µM unless noted

For experiment [1], the system named is SK-MEL-2 melanoma.
In experiment [2] the test system is EKVX NSCLC.
Experiment [3] has as its system SN12C renal.
Experiment [4] has as its system UO-31 renal.
Experiment [5] has as its system TK-10 renal.
Experiment [6] concerns ACHN renal.
Experiment [7] concerns CAKI-1 renal.
Experiment [8] has as its system A498 renal.
Experiment [9] concerns CCRF-CEM leukemia.
Experiment [10] relates to MOLT-4 leukemia.

For the compound `C#C[C@]1(O)CC[C@H]2[C@@H]3CC=C4c5sc(-c6ccc(C)cc6)nc5CC[C@]4(C)[C@H]3CC[C@@]21C`, the growth in experiment [1] is -2.55% (active); in [2], 54%; in experiment [3], 59%; in experiment [4], -7.05% (active); in experiment [5] it was 77.4%; in [6], 21.5%. The growth in experiment [7] was 8.16% (active); in [8] it was 113%; in [9], 6.48% (active); in experiment [10], -2.14% (active).

Consider `O=C(Nc1ccc(F)c(F)c1)c1cc(-c2ccc(F)cc2F)ccc1O`, for which the growth is -11.3% (active) in experiment [1]; 8.23% (active) in experiment [2]; -1.95% (active) in experiment [3]; -12.5% (active) in experiment [4]; 14.2% in [5]; 2% (active) in [6]. For the same compound, the growth in experiment [7] is -18.8% (active); in experiment [8], -53.2% (active); in [9], 15.2%; in experiment [10], 2.67% (active).

As for `COc1ccc(-c2nc(C(Cl)Cl)nc3cc(-c4ccccc4)nn23)cc1`, the growth is 77.4% in experiment [1]; -3.98% (active) in [2]; 29.1% in experiment [3]; 25.7% in [4]; 33.1% in [5]; -55.3% (active) in experiment [6]. For the same compound, the growth in experiment [7] was -14.5% (active); in [8], -33.4% (active); in [9] it was 18.2%; in experiment [10], 4.01% (active).

With `COc1ccc(C(=O)CSc2nc3c(c(Nc4ccc(S(N)(=O)=O)cc4)n2)CCCC3)cc1`, the growth in [1] is 104%; in experiment [2], 96.7%; in experiment [3] it was 89.9%; in experiment [4], 81.1%; in experiment [5], 120%; in experiment [6] it was 89.9%. Further, the growth in [7] is 70.9%; in experiment [8] it was 86.5%; in [9], 83.1%; in [10], 75.7%.

As to `CC(C)(C)c1ccc(CC(=O)Nc2sc3c(c2C(N)=O)CCC(=O)C3)cc1`, the growth was -5.02% (active) in experiment [1]; 10.8% in [2]; 6.98% (active) in experiment [3]; -87.5% (active) in experiment [4]; 16.6% in experiment [5]; -90.8% (active) in [6]. Moreover, the growth in experiment [7] is -56.2% (active); in experiment [8] it was 47.7%; in experiment [9] it was 10.8%.

With `COC(=O)c1[nH]nc2c1C1(C(=O)c3cccc4cccc1c34)C(C#N)=C(N)O2` (centres undefined), the growth is 105% in [1]; 89.9% in experiment [2]; 100% in [3]; 73.4% in [4]; 122% in [5]; 99.6% in [6]. Besides, the growth was 79.7% in experiment [7], 82.1% in experiment [8], 106% in experiment [9] and 111% in experiment [10].

For `NC(N)=Nc1ccc(Oc2cccc(NC(N)=Nc3ccc(Br)c(C(F)(F)F)c3)c2)cc1`, the growth is 83.2% in experiment [1]; 59.3% in experiment [2]; 24.5% in [3]; 89.3% in experiment [4]; 65.3% in experiment [5]; 92.9% in [6]. The growth in [7] was 72%; in [8] it was 48.4%; in experiment [9], 53.3%; in experiment [10], 49.3%.

Regarding `CC(=O)O[C@@H]1C(=O)N(c2cnccn2)[C@H]1c1ccccc1[N+](=O)[O-]`, the growth in experiment [1] was 10.6%; in [2], 58.7%; in experiment [3] it was 16.5%; in [4] it was 27.7%; in [5] it was 79.3%; in [6] it was 21.1%. The growth is 24.6% in experiment [7], -20.2% (active) in experiment [8], 12.3% in experiment [9] and 16.4% in experiment [10].

Turning to `O=S(=O)(NCCCNc1nccc(-c2[nH]c(-c3ccccc3)nc2-c2ccc(Cl)c(O)c2)n1)c1cccc2ccccc12`, the growth in experiment [1] was -4.81% (active); in experiment [2], 46.2%; in experiment [3], 24%; in [4] it was 20.2%; in experiment [5], 49.7%; in experiment [6], 19.6%. Further, the growth in experiment [7] is 39.5%; in experiment [8] it was 71.9%; in [9], 20%; in experiment [10] it was 18.7%.

Regarding `N=c1c2cc(-c3ccccc3)oc2ncn1/N=C/c1ccc(Br)cc1`, the growth is 104% in experiment [1]; 79.4% in [2]; 60% in experiment [3]; 85.4% in experiment [4]; 111% in [5]; 19.3% in experiment [6]. The growth is 88.5% in [7], 80.4% in experiment [8], 68.7% in experiment [9] and 85% in experiment [10].

Turning to `COc1ccc2[nH]cc(/C=N/Nc3nc4ccccc4s3)c2c1`, the growth in experiment [1] is 80.5%; in [2], 50%; in [3], 69.6%; in experiment [4], 37.4%; in [5], 103%; in experiment [6], 63.9%. The growth in experiment [7] was 41.3%; in experiment [8], 63.4%; in experiment [9], 47.3%; in experiment [10], 35.9%.

Turning to `COc1ccc([C@@H]2c3[nH]c4ccccc4c3C[C@H]3C(=O)N(C4CCN(CC5CCCCC5)CC4)CC(=O)N23)c(OC)c1`, the growth in experiment [1] is 95.9%; in experiment [2] it was 61.6%; in experiment [3] it was 81.6%; in experiment [4] it was 37.3%; in experiment [5] it was 98.2%; in experiment [6], 81.3%. In addition, the growth in experiment [7] is 44.7%; in experiment [8] it was 78.9%; in experiment [9], 60.5%; in experiment [10], 46.1%.

On to `CCNC(=O)N1CCc2cc(OC)c(OCCc3ccc(OC)c(N)c3)cc2C1c1cc(C)c(C)cc1C` (centres undefined), for which the growth is 33.2% in [1]; 58.3% in [2]; 39.4% in [3]; 38.4% in experiment [4]; 68% in experiment [5]; 32.5% in [6]. Further, the growth in experiment [7] was 30.1%; in experiment [8], 20%; in experiment [9], 46.7%; in [10] it was 32.3%.

`CCNC(=O)N1CCc2cc(OC)c(OCCc3ccc(OC)cc3)cc2C1c1ccc([N+](=O)[O-])cc1C` (centres undefined): the growth is 22.3% in experiment [1]; 42.2% in experiment [2]; 44% in experiment [3]; 29.3% in experiment [4]; 54.8% in experiment [5]; 30.4% in experiment [6]. For the same compound, the growth was 27.2% in [7], -16.8% (active) in experiment [8], 33.4% in [9] and 26.1% in [10].

With `COc1cc(Cn2cc3c(c2)-c2onc(CN4CCCC4)c2CC3)cc(OC)c1OC`, the growth is 101% in experiment [1]; 75.9% in [2]; 96.7% in [3]; 78.1% in [4]; 111% in [5]; 97.5% in experiment [6]. For the same compound, the growth is 91.7% in [7], 94.4% in [8], 89% in [9] and 91.8% in experiment [10].

With `CCNC(=O)N1CCc2cc(OC)c(OCCc3ccc(OC)cc3)cc2C1c1ccc(Cl)cc1C` (centres undefined), the growth in [1] is 14.7%; in experiment [2], 37%; in experiment [3], 18.6%; in [4], 28.2%; in [5], 54.2%; in experiment [6], 23.1%. Moreover, the growth in experiment [7] is 23.3%; in [8], -12.8% (active); in experiment [9], 38.2%; in experiment [10], 23.6%.

Consider `NC(N)=Nc1ccc(Oc2ccc(Nc3ccc(Cl)c(C(F)(F)F)c3)cc2)cc1`, for which the growth was 91.6% in experiment [1]; 52.4% in experiment [2]; 31.7% in experiment [3]; 69.8% in experiment [4]; 95.6% in experiment [5]; 73.4% in experiment [6]. In addition, the growth is 69.4% in experiment [7], 68.3% in experiment [8], 20.3% in [9] and 18.5% in [10].

As to `COc1ccccc1NCc1cccn1Cc1ccc(F)cc1`, the growth was 106% in experiment [1]; 98% in [2]; 97.5% in experiment [3]; 75.6% in experiment [4]; 91.3% in experiment [5]; 93.3% in [6]. The growth in experiment [7] was 94%; in [8], 85.9%; in experiment [9], 91.8%; in [10] it was 94%.

Consider `COc1ccc(NC(=O)Nc2ccc3c(ccn3C(=O)c3cccc(F)c3)c2)cc1`, for which the growth was 94.5% in experiment [1]; 88% in experiment [2]; 50.7% in [3]; 94.1% in experiment [4]; 103% in experiment [5]; 53.9% in experiment [6]. Also, the growth in experiment [7] is 90.1%; in experiment [8] it was 88.7%; in [9] it was 56.3%; in experiment [10] it was 73.2%.

For `Cc1ccc(CSc2nc(-c3ccc(Cl)cc3)c(C#N)c(N3CCNCC3)n2)cc1`, the growth in experiment [1] was 115%; in experiment [2] it was 82.2%; in [3], 77.8%; in experiment [4] it was 64.2%; in experiment [5], 99.7%; in [6], 82.3%. Moreover, the growth in experiment [7] is 64.9%; in [8], 17.6%; in experiment [9], 65.6%; in [10] it was 55.5%.

As to `Nc1nc(N)c2c(n1)NC(c1ccc(Cl)cc1)CC(c1ccc(Nc3nc(NCCO)nc(N4CCOCC4)n3)cc1)=N2` (centres undefined), the growth is 88.2% in [1]; 89.8% in [2]; 82.1% in experiment [3]; 84.4% in experiment [4]; 103% in experiment [5]; 93.7% in experiment [6]. In addition, the growth in experiment [7] is 97.2%; in experiment [8], 90.6%; in experiment [9], 48.2%; in experiment [10] it was 45.5%.

Take `CS(=O)(=O)Nc1cc(-c2ccc3ncc(C#N)c(Nc4cccc(Cl)c4F)c3c2)cnc1Cl`: the growth in experiment [1] is -71.3% (active); in [2], -5.3% (active); in [3] it was 16.1%; in experiment [4] it was -16.1% (active); in experiment [5] it was -31% (active); in experiment [6], 12.7%. For the same compound, the growth in [7] is -5.21% (active); in experiment [8], -50.9% (active); in experiment [9] it was 2.5% (active); in experiment [10], -11.1% (active).

Regarding `Cc1ccc(-n2cc(/C=C/C(=O)c3ccc(O)cc3)c(-c3ccc(S(C)(=O)=O)cc3)n2)cc1`, the growth in experiment [1] is 101%; in experiment [2] it was 91.4%; in experiment [3] it was 63.5%; in experiment [4], 76.4%; in experiment [5], 117%; in experiment [6] it was 67.7%. The growth in [7] was 73.4%; in experiment [8], 99.2%; in experiment [9], 48.8%; in [10], 34.8%.

With `NS(=O)(=O)c1ccc(Nc2cc(-c3ccccc3)nc(SCC(=O)c3ccccc3)n2)cc1`, the growth in experiment [1] was 105%; in [2], 97.9%; in experiment [3], 96%; in experiment [4], 86%; in experiment [5] it was 129%; in experiment [6], 105%. The growth in [7] was 90%; in experiment [8] it was 94.9%; in experiment [9], 98.3%; in [10], 105%.

As for `Oc1cccc2ccc(-c3nnc(SCc4ccc(O)c5ncccc45)n3-c3ccccc3)nc12`, the growth in [1] is 25.5%; in [2], 15.3%; in experiment [3], 20%; in [4], -22.8% (active); in [5], 14.2%; in experiment [6], 7.49% (active). Also, the growth in experiment [7] is 18.1%; in experiment [8] it was 31.5%; in [9], 11.6%; in experiment [10], 12.2%.

As to `CCN(CC)c1ccc(NC2=C(Cl)C(=O)c3nc(C)ccc3C2=O)cc1`, the growth was 84.9% in experiment [1]; -5.94% (active) in [2]; 64% in experiment [3]; -60% (active) in experiment [4]; 164% in experiment [5]; -61.2% (active) in experiment [6]. Also, the growth in [7] is 51.7%; in experiment [8], 104%; in experiment [9], 0.0595% (active); in experiment [10], 0.296% (active).
